Laboratory results as given in PubChem BioAssay (Tox21).
Inconclusive results are not listed. Where a call stands in place of a potency, no number is given. Active and inactive are the calls of the source. Calls follow the shape of the dose curve; as a rule, active = well fitted cell-killing curve with a large enough effect in the repeat runs; inconclusive = weak or mixed curves; inactive = no such curve, though single readings can be large or run the other way.

Experiment: qHTS assay to identify small molecule antagonists of the peroxisome proliferator-activated receptor delta (PPARd) signaling pathway - cell viability counter screen (AID 743213); also: nearly all actives have a fitted effect of over 50% in size
Details: PPARd-bla HEK293H viability, CellTiter-Glo luminescence, 17 h; series mostly up to 62 µM
Source text: U.S. Tox21 Program National Center for Advancing Translational Sciences [NCATS] NIH Chemical Genomics Center [NCGC] U.S. Environmental Protection Agency [EPA] National Institutes of Environmental Health Sciences [NIEHS] National Toxicology Program [NTP] U.S. Food and Drug Administration [FDA] Tox21 Assay Overview: The peroxisome proliferator-activated receptors (PPARs) are lipid-activated transcription factors of the nuclear receptor superfamily with three distinct subtypes namely PPAR alpha, PPAR delta (PPARd) and PPAR gamma. All these subtypes heterodimerizes with Retinoid X receptor (RXR) and have different physiological functions. […] To identify the compounds that inhibit PPAR-delta signaling, GeneBLAzer PPAR delta UAS-bla HEK293H cell line (Invitrogen, Carlsbad, CA, USA) containing a beta-lactamase reporter gene under the control of an Upstream Activator Sequence (UAS) was used to screen the Tox21 compound library. The cytotoxicity of the Tox21 compound library against the PPARd-bla cell line was tested in parallel by measuring the cell viability using CellTiter-Glo assay (Promega, Madison, WI) in the same wells.
Tox21 Assay Protocol Summary: PPARd-bla cells were dispensed at 3000 cells/5uL/well in 1536-well black wall/clear bottom plates using a Multidrop Combi (Thermo Fisher Scientific, Waltham, MA) dispenser. After the assay plates were incubated at 37 C and 5% CO2 for 5 h, 23 nL of compounds dissolved in DMSO, positive controls or DMSO only was transferred to the assay plate by a Pintool station (Kalypsys, San Diego, CA), followed by addition of 1ul L165041 (300 nM, final concentration in the wells). The assay plates were incubated at 37 C for 17 h, and then 1 uL of LiveBLAzerTM B/G FRET substrate was added using a Bioraptr Flying Reagent Dispenser (FRD) workstation (Beckman Coulter, Indianapolis, IN, USA). The assay plates were incubated at room temperature for 2 h and fluorescence intensity was measured by an Envision plate reader (PerkinElmer, Shelton, CT). For cell viability readout that measures cytotoxicity, 3 ul/well of CellTiter-Glo reagent was added into the assay plates using a Bioraptr FRD. After 30 min incubation at room temperature, the luminescence intensity in the plates was measured using a ViewLux plate reader (PerkinElmer).
Potency is read from the fitted curve at half-maximal effect.

SMILES | Potency
c1csc(-c2ccc(-c3cccs3)s2)c1 | inactive
Nc1nc(N)nc(Cl)n1 | inactive
O=S(=O)(O)F | inactive
Brc1cccc(-c2ccccc2)c1 | inactive
CC(C)C(Nc1ccc(C(F)(F)F)cc1Cl)C(=O)OC(C#N)c1cccc(Oc2ccccc2)c1 (stereo not given) | inactive
COc1ccc2[nH]cc(CCN(C(C)C)C(C)C)c2c1 | inactive
CCOC(=O)CCN(SN(C)C(=O)Oc1cccc2c1OC(C)(C)C2)C(C)C | inactive
CCN(CC)C(=O)N[C@@H]1C=C2c3cccc4[nH]cc(c34)C[C@@H]2N(C)C1 | inactive
OCC(Br)CBr (stereo not given) | inactive
CCCCCCCc1ccc(O)cc1 | inactive
C=CCOC(=O)c1ccccc1N | inactive
Cc1ccc(C)c2ccccc12 | inactive
CNC(C)(C)Cc1ccccc1 | inactive
Oc1cccc(Cl)c1Cl | inactive
c1ccc(Nc2ccc(Nc3ccccc3)cc2)cc1 | inactive
N#CSCc1ccccc1 | inactive
COc1cnc(OC)n2nc(NS(=O)(=O)c3c(OCC(F)F)cccc3C(F)(F)F)nc12 | inactive
C=CC(=O)[O][Sn]([CH2]CCC)([CH2]CCC)[CH2]CCC | 3.47 µM (active)
ClC1=C(Cl)[C@]2(Cl)[C@H]3[C@H]([C@@H]4C=C[C@H]3C4)[C@@]1(Cl)C2(Cl)Cl | inactive
CCN(CC)Cc1nccn1-c1ccc([N+](=O)[O-])cc1C(=O)c1ccccc1Cl | inactive

SMILES | Potency
CCCCCCCCCCCCCCn1cc[n+](C)c1 | 21.6 µM (active)
Nc1ccccc1-c1ccccc1 | inactive
N#Cc1c2ccccc2cc2ccccc12 | inactive
CC(=O)[O][Pb]([c]1ccccc1)([c]1ccccc1)[c]1ccccc1 | 1.23 µM (active)
Cc1c([N+](=O)[O-])cc2c(c1[N+](=O)[O-])C(C)(C)CC2(C)C | inactive
COc1c2c(cc3c1OCO3)CCN(C)C2 | inactive
O=C(Cl)c1ccccc1F | inactive
CC(C)C(Br)C(=O)NC(N)=O (stereo not given) | inactive
COP(=O)(OC)Oc1ccc([N+](=O)[O-])cc1 | inactive
C[C@]12CC[C@H]3[C@@H](CCC4=CC(=O)CC[C@@H]43)[C@@H]1CC[C@@H]2OC(=O)CCc1ccco1 | 29.8 µM (active)
CCC(C)c1cccc(C(C)CC)c1O (stereo not given) | inactive
CCCCON=O | inactive
CCN1CCC2(CC1)COc1cc3c(cc12)N(C(=O)c1ccc(-c2ccc(-c4nnc(C)o4)cc2C)cc1)CC3 | 6.38 µM (active)
CCCCc1ccccc1 | inactive
CCCCN(CCCC)C(=S)S | inactive
CC(Cl)CCl (stereo not given) | inactive
[Cl][Hg][c]1ccccc1 | 2.19 µM (active)
CCOP(=O)(OCC)Oc1cc(C)nc(C(C)C)n1 | inactive
CC1CCCC1 | inactive
COP(=S)(OC)Oc1ccc([N+](=O)[O-])c(C)c1 | inactive
